# According to PubChem BioAssay AID485 (The Scripps Research Institute Molecular Screening Center, 2006):
# Out of some 170,000 compounds screened, about 460 (0.27%) were called active. This is one part of a sample in which actives are shown more often than they occur.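 How the source made its calls: active means inhibition above the plate cutoff, the mean inhibition of test wells on that plate plus 3 SD (cut at about 28% in these data); inactive means the rest.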
# Target: Sphingosine 1-phosphate receptor 3 (Homo sapiens) (UniProt Q99500)
# Sequence (Q99500 whole entry, looked up): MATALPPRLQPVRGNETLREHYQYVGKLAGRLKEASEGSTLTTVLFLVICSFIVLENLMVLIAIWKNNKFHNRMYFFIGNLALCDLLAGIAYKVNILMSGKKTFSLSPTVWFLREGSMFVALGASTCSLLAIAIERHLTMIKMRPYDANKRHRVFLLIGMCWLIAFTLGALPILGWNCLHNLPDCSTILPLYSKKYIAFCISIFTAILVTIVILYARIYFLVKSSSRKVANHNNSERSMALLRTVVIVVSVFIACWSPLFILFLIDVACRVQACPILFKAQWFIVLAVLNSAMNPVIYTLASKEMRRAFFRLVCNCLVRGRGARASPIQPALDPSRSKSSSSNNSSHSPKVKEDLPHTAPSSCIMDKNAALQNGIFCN
# Assay: S1P3 receptor antagonists, primary screen, cell-based (AID 485);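 further: cells challenged with S1P at its EC80 of 0.8 µM; blue over green emission ratio from cleaved BLA substrate after 4 h stimulation; 0% = S1P-stimulated wells and 100% = unstimulated DMSO-only wells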
# Conditions: CHO S1P3 NFAT-BLA reporter, FRET fluorescence, antagonist mode; at 4.98 µM; stronger effect = higher value
row,Compound,inhibition
1,CCOC(=O)N1CCN(c2c(NCCN3CCN(c4ccccc4F)CC3)c(=O)c2=O)CC1,-1.55% (inactive)
2,CC(C)(C)c1ccc(CCC2OCC(CN3CCOCC3)O2)cc1 (centres undefined),10.3% (inactive)
3,C=CCSc1nnc(NC(=O)c2ccc(NC(C)=O)cc2)s1,-1.45% (inactive)
4,CCC(CC)c1nnc(NC(=O)c2nn(C)c(=O)c3ccccc23)s1,-16.1% (inactive)
5,S=C(NCc1ccco1)Nc1ccc2c(c1)OCCO2,-9.96% (inactive)
6,Cc1cccc(-n2ncc3c(N4CCc5ccccc54)ncnc32)c1,84.3% (active)
7,CC/C(=N\NC(=S)NC(C)C)c1ccc(OC(F)F)cc1,0.35% (inactive)
8,O=C(Nc1ccccc1)Nc1nc2ccccc2s1,6.66% (inactive)
9,Cc1ccc(NC(=O)Nc2cc(-c3ccccc3)nn2C)cc1Cl,6.92% (inactive)
10,CCN(CC)C(=O)C(=O)c1cn(CC(=O)NCc2ccc3c(c2)OCO3)c2ccccc12,1.34% (inactive)
11,COc1ccccc1Nc1nc(N)nc(CSC(=S)N2CCOCC2)n1,3% (inactive)
12,Cc1ccc(NC(=O)C/C(N)=N/O)cc1Cl,-2.94% (inactive)
13,CC(=O)Nc1cccc(C(=O)Nc2nc(C)cs2)c1,-16.1% (inactive)
14,COCCn1c(SCC(=O)c2[nH]c(C)c(C(C)=O)c2C)nc2ccccc2c1=O,-13.7% (inactive)
15,O=C(NCCc1c[nH]c2ccccc12)C(=O)NCC1CCCO1 (centres undefined),-20.2% (inactive)
16,CCn1ccnc1CN1CCCC(C(=O)c2ccc3c4c(cccc24)CC3)C1 (centres undefined),-14.3% (inactive)
17,O=C(c1ccc(F)cc1)n1cc(C(=S)N2CCOCC2)c2ccccc21,16.1% (inactive)
18,O=C(NCCN1CCOCC1)c1ccc2c(c1)N(Cc1ccc(Cl)cc1)CCS2,1.26% (inactive)
19,Cn1c(C(=O)O)ccc1S(=O)(=O)N(Cc1ccccc1)Cc1ccccc1,3.65% (inactive)
20,NS(=O)(=O)c1ccc(CNC(=O)c2cnccn2)cc1,-4% (inactive)
21,CS(=O)(=O)c1ccc2nc(NC(=O)c3ccc(N4CCCC4=O)cc3)sc2c1,-4.82% (inactive)
22,O=C(NCc1ccco1)C1CCCN1S(=O)(=O)c1ccccc1C(F)(F)F (centres undefined),5.85% (inactive)
23,CC(CNS(=O)(=O)c1ccc(Br)cc1)CN(C)C (centres undefined),-2.53% (inactive)

row,Compound,inhibition
1,CC(NCc1ccccc1OC1CCCC1)c1ccccc1 (centres undefined),3.22% (inactive)
2,CC12CN3CCN(CC(C3)/C1=N\NC(=O)c1ccccc1N)C2,-5.45% (inactive)
3,O=C(CS(=O)(=O)Cc1ccccc1)NCC1CCCO1 (centres undefined),9.8% (inactive)
4,CCc1ccc(C(=O)OCC(=O)NCC(F)(F)F)cc1,-9.42% (inactive)
5,COc1ccccc1C1CCN(C(=S)Nc2ccc(Br)cc2)CC1,7.17% (inactive)
6,Cc1ccc(/C=C/C(=O)O)cc1S(=O)(=O)N1CCC(Cc2ccccc2)CC1,-2.15% (inactive)
7,O=C(Nc1ccc(N2CCOCC2)nc1)c1c(F)cccc1F,6.79% (inactive)
8,Cc1c(NC(=O)C(=O)N/N=C/c2cccs2)c(=O)n(-c2ccccc2)n1C,-2.98% (inactive)
9,COc1ccc(/C=C/CN2CCCC(C(=O)c3cc(F)ccc3F)C2)cc1 (centres undefined),-10.6% (inactive)
10,CCOC(=O)c1ccc(N=C2SC(C(=O)NC)CC(=O)N2CCc2ccccc2)cc1 (centres undefined),-0.92% (inactive)
11,NS(=O)(=O)c1ccc(NC(=O)COC(=O)c2cc3ccccc3oc2=O)cc1,11.2% (inactive)
12,Cc1ccc(CN(C)CC(=O)Nc2cccc([N+](=O)[O-])c2)o1,-19.1% (inactive)
13,CCOC(=O)CN(C(=O)COc1nc(-c2ccccc2)cc(C)c1C#N)c1ccc(F)cc1,-12.8% (inactive)
14,CCOC(=O)c1c(N)sc2c1CCCC2=O,8.9% (inactive)
15,O=Cc1ccc(OCc2cn3ccccc3n2)cc1,-13.1% (inactive)
16,Cc1nn(-c2ccc([N+](=O)[O-])cc2)c(N)c1-c1ccccc1,-7.46% (inactive)
17,CCn1c(=O)c([N+](=O)[O-])c(NCc2ccc3c(c2)OCO3)c2ccccc21,-5.99% (inactive)
18,CCCCCC1CCC(c2nnc(SCC(C)=O)o2)CC1 (centres undefined),-22.3% (inactive)
19,O=C(CN1CCCCC1)Nc1ccccc1Cl,-9.78% (inactive)
20,CC1CCN(C(=S)c2cccc([N+](=O)[O-])c2)CC1,-0.25% (inactive)
21,O=C(NNC(=O)c1ccccc1[N+](=O)[O-])Nc1ccccc1C(F)(F)F,-5.24% (inactive)
22,O=[N+]([O-])c1ccc2[nH]c3c(c2c1)CCCC3O (centres undefined),12.7% (inactive)
23,O=S1(=O)CC/C(=N\Nc2ccc(F)cc2)c2ccsc21,3.45% (inactive)

row,Compound,inhibition
1,C=CCC(Nc1ccccc1)c1cccc(OC)c1OC (centres undefined),3.89% (inactive)
2,CC(NC(=O)C(=O)N/N=C/c1ccc(Cl)cc1)c1ccccc1 (centres undefined),-3.11% (inactive)
3,Cc1cccc(C)c1N1CCN(S(=O)(=O)N2CCCCC2)CC1,-28.1% (inactive)
4,COc1ccccc1C(=O)NNC(=O)c1ccc(NC(=O)c2ccccc2)cc1,-4.89% (inactive)
5,Oc1c(Br)cc(/C=N/NC(=S)NCC2CCCO2)cc1Br (centres undefined),0.61% (inactive)
6,CCc1cc(CNC(=O)CC2C(=O)NCCN2Cc2ccccc2C(F)(F)F)on1 (centres undefined),-1.82% (inactive)
7,O=C(NCc1nnc(SCC(=O)N2CCCc3ccccc32)o1)c1ccccc1F,-7.71% (inactive)
8,O=C(N/N=C/c1cccc([N+](=O)[O-])c1)c1ccncc1,-7.73% (inactive)
9,CCOc1ccc2sc(NS(=O)(=O)c3ccc(N)cc3)nc2c1,-8.22% (inactive)
10,CC(=O)NC(CC(=O)Nc1nccs1)c1ccccc1 (centres undefined),-11.7% (inactive)
11,Cc1cc(C)nc(Nc2cc([N+](=O)[O-])ccc2C)n1,11.2% (inactive)
12,COc1cc2[nH]c(=O)n(Cc3ccc(C(=O)NC4CCN(Cc5ccccc5)CC4)cc3)c(=O)c2cc1OC,-15.1% (inactive)
13,O=C(Nc1ccccc1Cl)c1ccc2nsnc2c1,0.3% (inactive)
14,OCCC1CN(Cc2ccccc2-c2ccco2)CCN1Cc1ccsc1 (centres undefined),-6.06% (inactive)
15,O=C(NNS(=O)(=O)Cc1ccccc1)c1ccc([N+](=O)[O-])cc1,-6.72% (inactive)
16,O=C(Nc1cccc2c1N(C(=O)c1ccco1)CCC2)c1ccco1,-8.57% (inactive)
17,COc1ccccc1NC(=O)c1c(Br)cnn1C,2.9% (inactive)
18,CC[C@H]1CN2CCc3cc(OC)c(OC)cc3[C@@H]2C[C@@H]1C[C@H]1NCCc2cc(OC)c(OC)cc21,97.4% (active)
19,Cc1cccc(C(=O)Nc2ccc3c(c2)C(=O)N(CC(C)C)C3=O)c1,2.56% (inactive)
20,COc1ccc(CNC(=O)CCC(=O)Nc2nnc(C(C)C)s2)cc1,-0.16% (inactive)
21,CSc1ccc(CN(C)CC(=O)NCc2ccc(F)cc2)cc1,30.2% (active)
22,CCC(C)(C)NC(=O)CN(Cc1cccs1)C(=O)CNS(=O)(=O)c1ccc(F)cc1,-2.83% (inactive)
23,CCOC(=O)CC1C(=O)NCCN1C(=O)COc1ccc(Br)cc1C (centres undefined),-25.1% (inactive)
